Laboratory results: PubChem BioAssay (NCI)
Compounds without any hit were thinned out: in the full panel of roughly 83,000, 20% have a hit.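 In brief: 96-well plates, 48 h treatment, single concentration, percent growth endpoint.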 Calls of active or inactive are those of the source. How the source made its calls: active means growth percent below 10; inactive means the rest.

What was measured:
Test in all cases: NCI-60 one-dose screen, 48 h (100 = growth as untreated, 0 = no growth, -100 = all killed)
Settings in all cases: 10 µM unless noted
SK-MEL-2 melanoma = system: SK-MEL-2 melanoma
EKVX NSCLC = system: EKVX NSCLC
SN12C renal = system: SN12C renal
UO-31 renal = system: UO-31 renal
TK-10 renal = system: TK-10 renal
ACHN renal = system: ACHN renal
CAKI-1 renal = system: CAKI-1 renal
A498 renal = system: A498 renal
CCRF-CEM leukemia = system: CCRF-CEM leukemia
MOLT-4 leukemia = system: MOLT-4 leukemia
RPMI-8226 leukemia = system: RPMI-8226 leukemia
OVCAR-8 ovarian = system: OVCAR-8 ovarian
OVCAR-5 ovarian = system: OVCAR-5 ovarian
OVCAR-4 ovarian = system: OVCAR-4 ovarian
SK-OV-3 ovarian = system: SK-OV-3 ovarian
IGROV1 ovarian = system: IGROV1 ovarian
OVCAR-3 ovarian = system: OVCAR-3 ovarian
HS 578T breast = system: HS 578T breast
NCI/ADR-RES ovarian = system: NCI/ADR-RES ovarian
SR leukemia = system: SR leukemia

Measured: growth

COc1ccc(-c2nc(-c3cn(C)c4ncccc34)cs2)cc1
inactive: SN12C renal 14.1% [100 µM] | UO-31 renal 14.4% [100 µM] | A498 renal 24.1% [100 µM] | OVCAR-8 ovarian 11.5% [100 µM] | OVCAR-5 ovarian 28% [100 µM] | IGROV1 ovarian 17.9% [100 µM] | OVCAR-3 ovarian 17.9% [100 µM] | HS 578T breast 38.8% [100 µM]
active: SK-MEL-2 melanoma 1.08% [100 µM] | EKVX NSCLC -26.4% [100 µM] | TK-10 renal -21.3% [100 µM] | ACHN renal 8.63% [100 µM] | CAKI-1 renal 0.0611% [100 µM] | CCRF-CEM leukemia 2.08% [100 µM] | MOLT-4 leukemia 2.81% [100 µM] | RPMI-8226 leukemia -28.1% [100 µM] | OVCAR-4 ovarian 1.57% [100 µM] | SK-OV-3 ovarian -3.58% [100 µM] | NCI/ADR-RES ovarian 3.69% [100 µM]

COc1ccc(Nc2ncccc2/C=C/C(=O)c2cc(OC)c(OC)c(OC)c2)cc1
active: SK-MEL-2 melanoma -37.6% | SN12C renal -18.1% | UO-31 renal -79.6% | TK-10 renal -14.6% | ACHN renal -83.4% | CAKI-1 renal -23.6% | CCRF-CEM leukemia -10.4% | MOLT-4 leukemia -11.7% | SR leukemia -22.4% | RPMI-8226 leukemia -25.3% | OVCAR-5 ovarian -15.4% | IGROV1 ovarian -2.98% | OVCAR-3 ovarian -88.2%
inactive: EKVX NSCLC 60.8% | A498 renal 64.6% | OVCAR-4 ovarian 29% | SK-OV-3 ovarian 64.6% | HS 578T breast 37.8% | NCI/ADR-RES ovarian 14%

O=C(O)/C=C/C(=O)Nc1cccc(Cn2nnc3cc(Cl)c(Cl)cc32)c1
inactive: SK-MEL-2 melanoma 114% | EKVX NSCLC 94.3% | SN12C renal 104% | UO-31 renal 79.5% | TK-10 renal 124% | ACHN renal 97.1% | CAKI-1 renal 95% | A498 renal 108% | CCRF-CEM leukemia 99.4% | MOLT-4 leukemia 97.1% | RPMI-8226 leukemia 104% | OVCAR-8 ovarian 99.6% | OVCAR-5 ovarian 100% | OVCAR-4 ovarian 108% | SK-OV-3 ovarian 90.1% | IGROV1 ovarian 94.1% | OVCAR-3 ovarian 101% | HS 578T breast 88% | NCI/ADR-RES ovarian 106%

Nn1c(=O)c(=O)[nH]c2c(cnn2-c2ccccc2)c1=O
inactive: SK-MEL-2 melanoma 122% | EKVX NSCLC 98.9% | SN12C renal 105% | UO-31 renal 82.2% | TK-10 renal 109% | ACHN renal 105% | CAKI-1 renal 94.3% | A498 renal 113% | CCRF-CEM leukemia 108% | MOLT-4 leukemia 101% | SR leukemia 94.5% | RPMI-8226 leukemia 103% | OVCAR-5 ovarian 108% | OVCAR-4 ovarian 118% | SK-OV-3 ovarian 102% | IGROV1 ovarian 118% | OVCAR-3 ovarian 107% | HS 578T breast 111% | NCI/ADR-RES ovarian 106%

C#CCn1cnc2cnc(Nc3cccc(NC(=O)C=C)c3)nc21
active: CCRF-CEM leukemia 1.84% [6.25 µM] | MOLT-4 leukemia 8.28% [6.25 µM] | RPMI-8226 leukemia -14% [6.25 µM]
inactive: SK-MEL-2 melanoma 61.1% [6.25 µM] | EKVX NSCLC 89.2% [6.25 µM] | SN12C renal 90.5% [6.25 µM] | UO-31 renal 37.5% [6.25 µM] | TK-10 renal 79.9% [6.25 µM] | ACHN renal 75.3% [6.25 µM] | CAKI-1 renal 83.4% [6.25 µM] | A498 renal 72% [6.25 µM] | OVCAR-8 ovarian 84.1% [6.25 µM] | OVCAR-5 ovarian 101% [6.25 µM] | OVCAR-4 ovarian 90.8% [6.25 µM] | SK-OV-3 ovarian 52.4% [6.25 µM] | IGROV1 ovarian 75.2% [6.25 µM] | OVCAR-3 ovarian 104% [6.25 µM] | HS 578T breast 74.5% [6.25 µM] | NCI/ADR-RES ovarian 98.6% [6.25 µM]

O=C(NC(Cc1nnc2n(Cc3ccccc3)c(=O)c3c4c(sc3n12)CCCC4)c1ccccc1)c1ccccc1 (stereo not drawn)
inactive: SK-MEL-2 melanoma 108% | EKVX NSCLC 99.3% | SN12C renal 119% | UO-31 renal 65% | TK-10 renal 119% | ACHN renal 127% | A498 renal 109% | MOLT-4 leukemia 61.2% | SR leukemia 104% | RPMI-8226 leukemia 123% | OVCAR-5 ovarian 86.7% | OVCAR-4 ovarian 103% | SK-OV-3 ovarian 110% | IGROV1 ovarian 54.9% | OVCAR-3 ovarian 107% | HS 578T breast 101% | NCI/ADR-RES ovarian 87.9%

CC(C)N1C(=O)/C(=c2\sc3n(c2=O)C2C(NN=3)N(C)C(=O)N2C)c2ccccc21 (stereo not drawn)
inactive: SK-MEL-2 melanoma 73.5% | EKVX NSCLC 88.8% | SN12C renal 81.7% | UO-31 renal 52.7% | TK-10 renal 94.5% | ACHN renal 59.2% | A498 renal 23.8% | CCRF-CEM leukemia 69.8% | MOLT-4 leukemia 71.5% | SR leukemia 23.3% | RPMI-8226 leukemia 94.5% | OVCAR-8 ovarian 79.6% | OVCAR-5 ovarian 84.6% | OVCAR-4 ovarian 85% | SK-OV-3 ovarian 76.3% | IGROV1 ovarian 53.2% | OVCAR-3 ovarian 20.7% | HS 578T breast 41.7% | NCI/ADR-RES ovarian 51.5%

CCCCCCCCCCCCCCCCCCOc1ccccc1CC(=O)NCC[N+]1(C)CCCCC1
active: MOLT-4 leukemia 9.62% | IGROV1 ovarian -8.66%
inactive: SK-MEL-2 melanoma 64.5% | EKVX NSCLC 89.1% | SN12C renal 33% | UO-31 renal 76.2% | TK-10 renal 42.1% | ACHN renal 93.6% | A498 renal 66% | CCRF-CEM leukemia 17.1% | SR leukemia 26.3% | RPMI-8226 leukemia 50.9% | OVCAR-8 ovarian 57.1% | OVCAR-5 ovarian 30% | OVCAR-4 ovarian 40.3% | SK-OV-3 ovarian 77% | OVCAR-3 ovarian 46.5% | HS 578T breast 61.8% | NCI/ADR-RES ovarian 104%

O=C(NNc1cnccn1)c1nc2cc(F)ccc2n2cccc12
active: ACHN renal 7.64% | A498 renal -42.1% | CCRF-CEM leukemia 4.42% | MOLT-4 leukemia 5.91% | OVCAR-4 ovarian -9.11% | OVCAR-3 ovarian 3.83% | NCI/ADR-RES ovarian 0.226%
inactive: SK-MEL-2 melanoma 40.8% | EKVX NSCLC 17.9% | SN12C renal 13.5% | UO-31 renal 16.3% | TK-10 renal 40.5% | RPMI-8226 leukemia 12% | OVCAR-8 ovarian 15.7% | OVCAR-5 ovarian 31.2% | SK-OV-3 ovarian 18.4% | HS 578T breast 60.6%

O=S(=O)(Oc1ccc(Br)cc1)c1ccc(Cl)cc1
inactive: SK-MEL-2 melanoma 116% | EKVX NSCLC 95.7% | SN12C renal 105% | UO-31 renal 82.3% | TK-10 renal 84.1% | ACHN renal 117% | A498 renal 86.6% | CCRF-CEM leukemia 97% | MOLT-4 leukemia 85.1% | SR leukemia 98.3% | RPMI-8226 leukemia 99.7% | OVCAR-8 ovarian 106% | OVCAR-5 ovarian 92.5% | OVCAR-4 ovarian 98.9% | SK-OV-3 ovarian 108% | IGROV1 ovarian 98.8% | OVCAR-3 ovarian 98.3% | HS 578T breast 104% | NCI/ADR-RES ovarian 96.2%

Cn1c(=O)c2[nH]c(SCC(=O)Nc3ccc(C(=O)/C=C/c4ccccc4Cl)cc3)nc2n(C)c1=O
inactive: SK-MEL-2 melanoma 126% | EKVX NSCLC 87.9% | SN12C renal 97.7% | UO-31 renal 92.7% | TK-10 renal 104% | ACHN renal 99% | A498 renal 85.6% | CCRF-CEM leukemia 79.5% | MOLT-4 leukemia 87.4% | RPMI-8226 leukemia 82.2% | OVCAR-8 ovarian 95% | OVCAR-5 ovarian 101% | OVCAR-4 ovarian 88.3% | SK-OV-3 ovarian 97.3% | IGROV1 ovarian 100% | OVCAR-3 ovarian 94.7% | HS 578T breast 95.5% | NCI/ADR-RES ovarian 101%

Cc1ccc(-c2nc(SCc3nc4cc(Cl)c(Cl)cc4[nH]3)[nH]c(=O)c2C#N)cc1
inactive: SK-MEL-2 melanoma 90.1% | EKVX NSCLC 96.4% | SN12C renal 102% | UO-31 renal 81.7% | TK-10 renal 99.3% | ACHN renal 106% | A498 renal 112% | CCRF-CEM leukemia 111% | MOLT-4 leukemia 101% | SR leukemia 96.7% | RPMI-8226 leukemia 115% | OVCAR-8 ovarian 98.2% | OVCAR-5 ovarian 101% | OVCAR-4 ovarian 105% | SK-OV-3 ovarian 96.2% | IGROV1 ovarian 99.6% | OVCAR-3 ovarian 99.9% | HS 578T breast 102% | NCI/ADR-RES ovarian 111%

COc1ccc(/C(C)=C(\c2ccc(Cl)cc2)c2ccc(OCCN3CCCCC3)cc2)cc1
inactive: SK-MEL-2 melanoma 56.2% | EKVX NSCLC 69.1% | SN12C renal 69.2% | UO-31 renal 48.1% | TK-10 renal 95.7% | ACHN renal 77.3% | A498 renal 86.8% | CCRF-CEM leukemia 37.5% | MOLT-4 leukemia 41.6% | OVCAR-8 ovarian 69.6% | OVCAR-5 ovarian 67.9% | OVCAR-4 ovarian 59.9% | SK-OV-3 ovarian 77.5% | IGROV1 ovarian 64.5% | OVCAR-3 ovarian 74.9% | HS 578T breast 63.6% | NCI/ADR-RES ovarian 76.8%
active: SR leukemia -7.55% | RPMI-8226 leukemia 7.75%

Cc1nn(-c2cc(NC3CCC(O)CC3)c3c(=O)[nH]c(CCC(F)(F)F)cc3c2)c2c1C(=O)CC(C)(C)C2 (stereo not drawn)
inactive: SK-MEL-2 melanoma 60.3% | EKVX NSCLC 54% | SN12C renal 46.2% | UO-31 renal 39% | TK-10 renal 61.7% | ACHN renal 31.5% | A498 renal 12.4% | CCRF-CEM leukemia 66.6% | MOLT-4 leukemia 40.8% | SR leukemia 25.9% | RPMI-8226 leukemia 40.7% | OVCAR-8 ovarian 52.1% | OVCAR-5 ovarian 85.3% | OVCAR-4 ovarian 66.8% | SK-OV-3 ovarian 36.3% | IGROV1 ovarian 55.2% | OVCAR-3 ovarian 70% | HS 578T breast 34.4% | NCI/ADR-RES ovarian 72%

CC1(C)CC[C@]2(CO)CC[C@]3(C)[C@H](CC[C@@H]4[C@@]5(C)CCCNC(C)(C)[C@@H]5CC[C@]43C)[C@H]2[C@H]1O
inactive: SK-MEL-2 melanoma 102% | EKVX NSCLC 95.2% | SN12C renal 86.2% | UO-31 renal 72.6% | TK-10 renal 86.5% | ACHN renal 101% | A498 renal 93.4% | CCRF-CEM leukemia 61.2% | MOLT-4 leukemia 54.1% | SR leukemia 10.5% | RPMI-8226 leukemia 31.4% | OVCAR-8 ovarian 95% | OVCAR-5 ovarian 92.8% | OVCAR-4 ovarian 89.7% | SK-OV-3 ovarian 92.5% | OVCAR-3 ovarian 94.3% | HS 578T breast 83.5% | NCI/ADR-RES ovarian 93.1%

Cc1ccnc(Nc2ccc([N+](=O)[O-])c(NCCN3CCOCC3)n2)c1
inactive: SK-MEL-2 melanoma 51.5% | EKVX NSCLC 96.4% | SN12C renal 36.6% | UO-31 renal 34.2% | TK-10 renal 79.4% | ACHN renal 38.6% | A498 renal 24.9% | MOLT-4 leukemia 11.7% | RPMI-8226 leukemia 26.1% | OVCAR-8 ovarian 34.8% | OVCAR-5 ovarian 99.1% | OVCAR-4 ovarian 59.4% | SK-OV-3 ovarian 62.1% | IGROV1 ovarian 28.4% | OVCAR-3 ovarian 26.1% | HS 578T breast 38.3% | NCI/ADR-RES ovarian 43.9%
active: CCRF-CEM leukemia 7.5% | SR leukemia 9.97%
